According to PubChem BioAssay:
Activity calls are given as the source filed them.

Columns and labels:
[1] = E. coli DRC41 culture turbidity changes, primary screen, E. coli filamentation inducer project, strain DRC41, OD650, 48 h (AID 1152);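 note: E. coli MC1000 strain DRC41 lacking acrAB efflux pump and sulA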; conditions: E. coli DRC41 (acrAB sulA), higher = more signal, called active from +8 up or from −8 down
[2] = small-molecule binders of probe aLefty1, primary screen, biochemical, small-molecule microarray, 635/667 nm fluorescence (AID 1153); conditions: higher = more signal;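 note: score merges spot fluorescence with signal-to-noise ratio from the scanned slide images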
[3] = PSAC antagonists in infected red cells, primary screen, cell-based, P. falciparum Indochina, OD700, 1 h (AID 1154); conditions: P. falciparum Indochina infected RBC osmotic lysis, higher = more signal, called active from +8 up or from −8 down
[4] = PSAC antagonists in infected red cells, primary screen, cell-based, P. falciparum Indochina, OD700, 2 h (AID 1155);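 note: lysis reports solute entry through the parasite surface anion channel PSAC; channel blockers reduce lysis of infected cells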; conditions: P. falciparum Indochina infected erythrocytes, osmotic lysis OD700; higher = more signal, called active from +8 up or from −8 down
[5] = osmotic lysis modulators in infected erythrocytes, primary screen, PSAC antagonist project, cell-based, P. falciparum Indochina, OD700, 3 h (AID 1156); conditions: higher = more signal, called active from +8 up or from −8 down
[6] = PSAC antagonists in infected red cells, primary screen, cell-based, P. falciparum Indochina, OD700, 18 h (AID 1157); conditions: P. falciparum Indochina infected erythrocytes, osmotic lysis OD700, 18 h; higher = more signal, called active from +8 up or from −8 down
[7] = modulators of S6 phosphorylation in cells, primary screen, cell-based, A549, cytoblot, luminescence, serum-stimulated (AID 1158); conditions: A549 phospho-S6 cytoblot, 5 h, higher = more signal;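 note: serum-stimulated A549 lung adenocarcinoma cells; signal is phosphorylated S6 detected by cytoblot immunostaining with HRP secondary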
[8] = biological target: NADPH oxidase 2 (Homo sapiens) (UniProt P04839); assay: NOX2-dependent H2O2 signal modulators, primary screen, NOX inhibitor project, cell-based, HEK293-NOX2, PMA-stimulated, Amplex Red fluorescence (AID 1159); conditions: 45 min, higher = more signal, called active from +8 up or from −8 down; note: test concentration not given here
[9] = biological target: NADPH oxidase 4 (Homo sapiens) (UniProt Q9NPH5); assay: NOX4-dependent H2O2 signal modulators, primary screen, NOX inhibitor project, cell-based, HEK293-NOX4, tetracycline-induced, Amplex Red fluorescence (AID 1160); conditions: 45 min, higher = more signal, called active from +8 up or from −8 down
[10] = biological target: NADPH oxidase 5 (Homo sapiens) (UniProt Q96PH1); assay: NOX5-dependent H2O2 signal modulators, primary screen, NOX inhibitor project, cell-based, HEK293-NOX5, Amplex Red fluorescence (AID 1161); conditions: HEK293-NOX5, ionomycin, 45 min, higher = more signal
Sequence of NADPH oxidase 5 (Homo sapiens) (Q96PH1 whole entry, looked up): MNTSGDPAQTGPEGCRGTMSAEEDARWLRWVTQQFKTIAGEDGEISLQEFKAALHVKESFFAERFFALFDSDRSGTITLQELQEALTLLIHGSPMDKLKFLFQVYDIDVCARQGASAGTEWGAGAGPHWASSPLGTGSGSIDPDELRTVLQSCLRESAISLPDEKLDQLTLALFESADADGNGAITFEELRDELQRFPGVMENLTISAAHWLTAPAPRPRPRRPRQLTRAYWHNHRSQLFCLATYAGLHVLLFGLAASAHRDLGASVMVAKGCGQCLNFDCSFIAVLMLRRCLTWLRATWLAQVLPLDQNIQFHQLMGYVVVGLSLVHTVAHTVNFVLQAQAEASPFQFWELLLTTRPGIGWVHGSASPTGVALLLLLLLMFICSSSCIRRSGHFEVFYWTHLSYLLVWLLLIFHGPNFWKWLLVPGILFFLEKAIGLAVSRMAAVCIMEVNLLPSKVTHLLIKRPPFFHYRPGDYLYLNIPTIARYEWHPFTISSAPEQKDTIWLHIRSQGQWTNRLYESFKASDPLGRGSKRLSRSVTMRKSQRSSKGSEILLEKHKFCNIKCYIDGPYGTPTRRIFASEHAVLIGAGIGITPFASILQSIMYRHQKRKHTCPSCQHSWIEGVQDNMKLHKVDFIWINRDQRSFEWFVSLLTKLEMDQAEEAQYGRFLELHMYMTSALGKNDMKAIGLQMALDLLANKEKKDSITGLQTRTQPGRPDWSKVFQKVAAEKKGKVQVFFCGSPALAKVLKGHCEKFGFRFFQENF

Sequence of NADPH oxidase 4 (Homo sapiens) (Q9NPH5 whole entry, looked up): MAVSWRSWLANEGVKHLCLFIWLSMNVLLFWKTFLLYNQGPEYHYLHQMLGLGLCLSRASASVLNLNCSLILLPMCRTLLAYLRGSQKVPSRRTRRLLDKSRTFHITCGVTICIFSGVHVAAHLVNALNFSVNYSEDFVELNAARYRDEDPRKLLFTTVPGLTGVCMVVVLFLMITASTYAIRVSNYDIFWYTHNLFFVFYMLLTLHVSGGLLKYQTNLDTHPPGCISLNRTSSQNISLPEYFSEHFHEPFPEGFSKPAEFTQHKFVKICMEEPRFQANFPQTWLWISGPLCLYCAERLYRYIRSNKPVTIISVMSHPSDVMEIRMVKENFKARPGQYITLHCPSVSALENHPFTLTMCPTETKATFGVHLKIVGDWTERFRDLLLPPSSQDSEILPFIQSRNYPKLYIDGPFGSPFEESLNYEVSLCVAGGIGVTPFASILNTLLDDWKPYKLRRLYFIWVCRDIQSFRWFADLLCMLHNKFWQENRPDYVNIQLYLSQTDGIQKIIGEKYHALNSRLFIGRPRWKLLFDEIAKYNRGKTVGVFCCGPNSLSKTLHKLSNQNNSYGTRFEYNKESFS
Sequence of NADPH oxidase 2 (Homo sapiens) (P04839 whole entry, looked up): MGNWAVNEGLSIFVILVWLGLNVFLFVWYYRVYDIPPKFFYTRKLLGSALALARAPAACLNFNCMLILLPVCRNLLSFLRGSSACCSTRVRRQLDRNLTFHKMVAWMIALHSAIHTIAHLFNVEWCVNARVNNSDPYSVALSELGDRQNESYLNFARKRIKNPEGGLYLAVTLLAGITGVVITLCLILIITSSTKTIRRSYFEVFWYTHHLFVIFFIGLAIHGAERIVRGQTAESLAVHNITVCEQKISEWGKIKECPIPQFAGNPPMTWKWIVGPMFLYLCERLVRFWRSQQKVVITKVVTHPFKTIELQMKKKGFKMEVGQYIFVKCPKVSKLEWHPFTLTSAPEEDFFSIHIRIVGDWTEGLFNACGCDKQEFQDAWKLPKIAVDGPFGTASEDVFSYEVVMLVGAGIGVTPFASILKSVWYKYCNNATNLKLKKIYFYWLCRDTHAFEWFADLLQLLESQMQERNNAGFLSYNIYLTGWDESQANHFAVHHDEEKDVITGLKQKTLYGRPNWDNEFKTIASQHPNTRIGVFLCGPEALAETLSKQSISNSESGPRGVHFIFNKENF

Compound	z-score [1]	composite z-score [2]	z-score [3]	z-score [4]	z-score [5]	z-score [6]	z-score [7]	z-score [8]	z-score [9]	z-score [10]
CCOC(=O)C[C@H]1[C@H](OC(=O)c2ccccc2-c2ccccc2)[C@@H](NC(=O)c2ccc(-c3ccccc3)cc2)c2cc(OCCCO)ccc2N1C(=O)c1ccc2ccccc2n1	-0.485 (inactive)	-0.28	2.14 (inactive)	-0.0352 (inactive)	-0.708 (inactive)	0.232 (inactive)	-0.0653	0.724 (inactive)	0.964 (inactive)	1.24
O=C(NCC(F)(F)F)[C@@H]1c2ccccc2C(=O)N(Cc2cc(F)cc(C(F)(F)F)c2)[C@H]1c1ccc(CO)cc1	0.319 (inactive)	0.0494	1.71 (inactive)	-0.0966 (inactive)	1.24 (inactive)	0.449 (inactive)	0.286	0.898 (inactive)	-1.68 (inactive)	-1.17
CC(C)(C)N1CC=CC23O[C@@H]4C=CCCOC(=O)C4[C@H]2C(=O)N(CCO)[C@@H]3C1=O (stereo not given in full)	0.209 (inactive)	-0.0823	0.901 (inactive)	0.884 (inactive)	1.28 (inactive)	0.6 (inactive)	0.461	1.31 (inactive)	0.696 (inactive)	1.23
C=CCC(OC(C)=O)[C@@H]1[C@@H](N(Cc2cc3ccccc3o2)C(=O)c2ccc(C)cc2)c2cc(OCCCO)ccc2N1C(=O)Cc1ccc(OC)cc1 (stereo not given in full)	1.72 (inactive)	0.25	1.19 (inactive)	0.794 (inactive)	-0.528 (inactive)	0.211 (inactive)	-0.0745	0.391 (inactive)	0.652 (inactive)	1.72
CCCC[C@@H]1C[C@H]1[C@@H](NC(=O)c1cccs1)c1ccc(C(F)(F)F)cc1	-2.61 (inactive)	0.101	1.5 (inactive)	0.987 (inactive)	0.247 (inactive)	0.592 (inactive)	-0.79	-0.934 (inactive)	-2.08 (inactive)	-0.948
O=C1OCCC/C=C\[C@H]2OC34C=CCN(CCN5CCOCC5)C(=O)[C@H]3N(CCCCCCO)C(=O)[C@@H]4C12 (stereo not given in full)	1.76 (inactive)	0.369	3.78 (inactive)	-0.652 (inactive)	0.752 (inactive)	-0.774 (inactive)	1.66	0.752 (inactive)	-0.153 (inactive)	1.9
COCCOC(=O)N1C(=O)[C@@]2(c3cc(C#CCNC(N)=O)ccc31)[C@H](C(=O)N1CCc3cc(OC)c(OC)cc3C1)[C@H]1C(=O)O[C@H](c3ccccc3)[C@H](c3ccccc3)N1[C@@H]2c1ccccc1OCCO	1.83 (inactive)	0.479	3.14 (inactive)	0.178 (inactive)	0.435 (inactive)	-0.244 (inactive)	1.81	1.58 (inactive)	1.09 (inactive)	-0.672
C=CCOC(=O)[C@H]1[C@@H]2C(=O)O[C@@H](c3ccccc3)[C@@H](c3ccccc3)N2[C@@H](c2ccc(OCCOC(=O)[C@H]3C[C@H]4C(=O)N[C@@H](CC(C)C)C(=O)N4[C@H]3c3cccc(OCCO)c3)cc2)[C@]12C(=O)Nc1ccc(I)cc12	-0.811 (inactive)	-0.33	2.5 (inactive)	1.3 (inactive)	0.844 (inactive)	0.963 (inactive)	0.547	1.35 (inactive)	1.6 (inactive)	1.14
COCCCNC(=O)[C@]1(CCS(=O)(=O)c2ccccc2)N=C(c2ccc(OCCCO)cc2)O[C@@H]1c1ccccc1CN=[N+]=[N-]	0.704 (inactive)	1.35	24.6 (active)	10.3 (active)	1.41 (inactive)	1.8 (inactive)	-0.377	0.826 (inactive)	1.78 (inactive)	1.97
C=CCC(OC(C)=O)[C@@H]1[C@@H](N(Cc2cccc3ccccc23)C(=O)Cc2ccc(F)cc2)c2cc(OCCCO)ccc2N1C(=O)c1ccc2ccccc2n1 (stereo not given in full)	0.518 (inactive)	0.0477	1.05 (inactive)	0.167 (inactive)	-0.315 (inactive)	0.0897 (inactive)	0.103	-0.126 (inactive)	0.619 (inactive)	1.94
COC(=O)[C@@]1(Cc2ccccc2)[C@@H]2C(=CC(=O)[C@H]2CC(=O)C(=O)N(C)C)CN1C(=O)c1ccccc1	0.174 (inactive)	0.0093	4.6 (inactive)	0.329 (inactive)	0.864 (inactive)	0.664 (inactive)	-0.52	-0.0425 (inactive)	0.705 (inactive)	0.16
CCOC(=O)C[C@H]1[C@H](OC(=O)c2ccccc2-c2ccccc2)[C@@H](NC(=O)C2CCCCC2)c2cc(OCCCO)ccc2N1C(=O)Cc1ccc(OC)cc1	-1.13 (inactive)	-0.0547	1.1 (inactive)	0.664 (inactive)	0.125 (inactive)	0.256 (inactive)	-0.434	0.0588 (inactive)	0.979 (inactive)	0.103
Cc1ccc(S[C@]2(C(=O)NCC(F)(F)F)CC(=O)N(Cc3ccccc3C(F)(F)F)[C@@H]2c2ccc(CO)cc2I)cc1	0.637 (inactive)	-0.135	3.79 (inactive)	0.853 (inactive)	1.1 (inactive)	0.205 (inactive)	-0.142	2.28 (inactive)	-1.06 (inactive)	1.94
NC(=O)NCC#Cc1ccc2c(c1)[C@]1(C(=O)N2)[C@H](C(=O)O)[C@H]2C(=O)O[C@H](c3ccccc3)[C@H](c3ccccc3)N2[C@@H]1c1ccc(OCCO)cc1	0.215 (inactive)	-0.147	3.93 (inactive)	0.523 (inactive)	0.643 (inactive)	0.247 (inactive)	0.235	2.78 (inactive)	1.14 (inactive)	-0.0124
C=CCC(OC(C)=O)[C@@H]1[C@@H](N(Cc2ccc(-c3cccc(C(F)(F)F)c3)o2)C(=O)c2ccc(C)cc2)c2cc(OCCCO)ccc2N1C(=O)c1ccc2ccccc2c1 (stereo not given in full)	1.86 (inactive)	-0.147	2.37 (inactive)	-0.0931 (inactive)	0.0854 (inactive)	-0.109 (inactive)	-0.494	-0.401 (inactive)	0.713 (inactive)	1.79
CN(C)C(=O)[C@]1(CCS(=O)(=O)c2ccccc2)N=C(c2ccc(OCCCO)cc2)O[C@@H]1c1ccccc1N=[N+]=[N-]	-0.0791 (inactive)	0.382	31.2 (active)	27.2 (active)	2.03 (inactive)	6.58 (inactive)	0.178	0.502 (inactive)	1.64 (inactive)	1.24
COC(=O)c1nc2oc1CC[C@@H](CO)NC(=O)N(C)Cc1cnnn1C[C@H](Cc1ccccc1)NC2=O	2.17 (inactive)	-0.101	1.23 (inactive)	0.656 (inactive)	1.2 (inactive)	0.409 (inactive)	0.688	-0.524 (inactive)	1.35 (inactive)	0.371
O[C@@H](Cc1ccccc1)[C@@H](/C=C/C1CC1)N(CC#Cc1ccccc1)Cc1cccc(Cl)c1	1.96 (inactive)	0.161	1.49 (inactive)	0.761 (inactive)	0.124 (inactive)	0.23 (inactive)	0.715	0.166 (inactive)	0.727 (inactive)	-0.406
COc1cc2c(cc1OC)CN(C(=O)[C@@H]1[C@H]3C(=O)O[C@H](c4ccccc4)[C@H](c4ccccc4)N3[C@H](c3ccc(OCCO)cc3)[C@@]13C(=O)Nc1ccccc13)CC2	0.547 (inactive)	0.534	5.29 (inactive)	2.11 (inactive)	1.06 (inactive)	0.956 (inactive)	-0.0621	0.799 (inactive)	0.837 (inactive)	1.03
O=C1O[C@H](c2ccccc2)[C@H](c2ccccc2)N2[C@H]1[C@@H](C(=O)NC[C@H](O)c1ccccc1)[C@]1(C(=O)Nc3ccc(C#CCCO)cc31)[C@H]2c1ccc(OCCO)cc1	0.0129 (inactive)	0.138	3.5 (inactive)	1.19 (inactive)	0.123 (inactive)	0.663 (inactive)	-0.268	1.16 (inactive)	0.861 (inactive)	0.275
C=C(COC)/C(=C/C[C@H](OC(=O)c1ccncc1)c1ccccc1OCCO)c1cnc2ccccc2c1	0.657 (inactive)	0.401	13 (active)	1.86 (inactive)	1.31 (inactive)	0.553 (inactive)	0.513	-1.85 (inactive)	-0.502 (inactive)	-0.71
C=CCC(OC(C)=O)[C@@H]1[C@@H](N(Cc2ccc(-c3ccccc3)cc2)C(=O)Cc2ccc(F)cc2)c2cc(OCCCO)ccc2N1C(=O)Cc1ccc(OC)cc1 (stereo not given in full)	0.246 (inactive)	0.106	3.94 (inactive)	0.477 (inactive)	-0.407 (inactive)	0.259 (inactive)	-0.152	0.0982 (inactive)	0.675 (inactive)	1.67
C=CCC(OC(C)=O)[C@@H]1[C@@H](N(Cc2ccc(-c3cccc(C(F)(F)F)c3)o2)C(=O)c2ccc(-c3ccccc3)cc2)c2cc(OCCCO)ccc2N1C(=O)c1ccc2ccccc2n1 (stereo not given in full)	-0.662 (inactive)	-0.0501	0.394 (inactive)	-0.262 (inactive)	0.0785 (inactive)	0.188 (inactive)	1.02	-1.73 (inactive)	-1.3 (inactive)	-0.764
COCCOC(=O)N1C(=O)[C@@]2(c3cc(C#CCCO)ccc31)[C@H](c1ccccc1OCCO)N1[C@H](c3ccccc3)[C@H](c3ccccc3)OC(=O)[C@H]1[C@@H]2C(=O)Nc1nc2ccccc2s1	-0.395 (inactive)	0.241	13.1 (active)	3.36 (inactive)	0.621 (inactive)	1.66 (inactive)	-0.202	1.18 (inactive)	0.781 (inactive)	1.53
C=CC[C@]1(C(=O)O)COC(c2ccc(OCCCO)cc2)=N1	-0.27 (inactive)	0.0437	2.23 (inactive)	-0.0432 (inactive)	0.472 (inactive)	0.2 (inactive)	-0.331	0.388 (inactive)	-0.287 (inactive)	1.09
